The values below come from PubChem BioAssay (NCATS).

The nature of the assay: High-throughput drug toxicity screening in the BPDCN cell line Cal-1 (AID 1224825). Conditions: Cal-1 BPDCN cell viability, qHTS; at 45.8 µM (top of the series) unless noted. The essentials: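 Cal-1 cells, 500 per well in phenol-red-free RPMI with 10% FBS, exposed to compounds for 48 hours at 37C, 5% CO2. Viability read by CellTiter-Glo luminescence; percent activity normalized to DMSO (100%) and 9.2 uM bortezomib final (0%).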
Background: In qHTS, concentration-response curves come from the screen itself.
For the molecule `O=[N+]([O-])c1ccc(Nc2ccccc2-c2ccccc2)c2nonc12`, the viability (% of control) stood at 88.7%.

As to `CCC(=C(CC)c1ccc(O)cc1)c1ccc(O)cc1`, the viability (% of control) came to 25.3%.

`C=C1c2cccc(O)c2C(O)=C2C(=O)[C@@]3(O)C(O)=C(C(N)=O)C(=O)[C@@H](N(C)C)[C@@H]3[C@@H](O)[C@H]12`: the viability (% of control) was 94.6%.

In the case of `COc1ccc2cc1Oc1ccc(cc1)C[C@H]1c3cc(c(OC)cc3CCN1C)Oc1c(OC)c(OC)cc3c1[C@H](C2)N(C)CC3`, the viability (% of control) came out at 94.6%.

Turning to `CCC(c1ccc(O)cc1)C(CC)c1ccc(O)cc1` (centres undefined), the viability (% of control) came to 104%.

For `Cc1ccc2c(c1)c1c(n2CCc2ccc(C)nc2)CCN(C)C1`, the viability (% of control) amounted to 90.5%.

For `CCCCC[C@H](O)C=C[C@H]1[C@H](O)CC(=O)[C@H]1CCCCCCC(=O)O`, the viability (% of control) was 93.2%.

For the molecule `O=c1[nH]c(=O)n([C@H]2C[C@@H](O)[C@@H](CO)O2)cc1I`, the viability (% of control) amounted to 87.5%.

`Cn1cc(-c2ccc3nnc(Sc4ccc5ncccc5c4)n3n2)cn1`: the viability (% of control) came to 102%.

Take `Cc1ccc(NC(=O)Nc2cc(C(F)(F)F)ccc2F)cc1Nc1ccc2c(c1)NC(=O)C2=Cc1ccc[nH]1`: the viability (% of control) is 2.92%.

For the molecule `O=c1[nH]nc(OCCCc2ccc(Cl)cc2)c(NCc2cccnc2)c1Br`, the viability (% of control) turned out to be 8.48%.

For `CC(O)=C(C#N)C(=O)Nc1ccc(C(F)(F)F)cc1`, the viability (% of control) came to 81.4%.

`CC(C)Oc1cc(Nc2nc(N[C@@H](C)c3ccc(F)cn3)ncc2Cl)[nH]n1`: the viability (% of control) came to 15.5%.

For `CCC(=O)OCC(=O)[C@@]1(OC(=O)CC)[C@@H](C)C[C@@H]2[C@H]3CCC4=CC(=O)C=C[C@]4(C)[C@@]3(F)[C@@H](O)C[C@@]21C`, the viability (% of control) stood at 15%.

For the molecule `CCOC(=O)[C@@H](N)CCC(=O)N[C@@H](CSCc1ccccc1)C(=O)N[C@@H](C(=O)OCC)c1ccccc1`, the viability (% of control) was found to be 90.7%.

Consider `COc1ccnc(CS(=O)c2nc3ccc(OC(F)F)cc3[nH]2)c1OC` (centres undefined), for which the viability (% of control) was 108%.

With `COc1ccc(CCN(C)CCCOc2ccc(S(=O)(=O)c3[nH]c4ccccc4c3C(C)C)cc2)cc1OC`, the viability (% of control) is 9.08%.

Regarding `CCOC(=O)N1c2ccc(C(F)(F)F)cc2[C@@H](N(Cc2cc(C(F)(F)F)cc(C(F)(F)F)c2)C(=O)OC)C[C@H]1CC`, the viability (% of control) was 91.9%.

Regarding `O=C(CCCN1CCN(c2ccc(F)cc2)CC1)NC1c2ccccc2CSc2ccccc21` (centres undefined), the viability (% of control) was determined as 58.7%.

Regarding `C[C@@H](O)[C@H]1C(=O)N2C(C(=O)OCOC(=O)C(C)(C)C)=C(SC3CN(C4=NCCS4)C3)[C@H](C)[C@H]12`, the viability (% of control) was 39.5%.

For `Oc1cc(O)cc(C=Cc2ccc(O)c(O)c2)c1`, the viability (% of control) is 3.72%.

For `C#CCN(C)CC1=Cc2ccccc2Oc2ccccc21`, the viability (% of control) came to 98%.

Turning to `COc1cc(F)c(C(C)C)cc1-c1ccc(C(F)(F)F)cc1CN1C(=O)O[C@H](c2cc(C(F)(F)F)cc(C(F)(F)F)c2)[C@@H]1C`, the viability (% of control) was 33.1%.

With `O=C(Nc1ccc(OC(F)(F)F)cc1)c1sccc1NCc1ccnc2ccccc12`, the viability (% of control) stood at 11.5%.

As to `CCc1cccc(CC)c1NC(=O)N1Cc2[nH]nc(NC(=O)c3ccc(N4CCN(C)CC4)cc3)c2C1`, the viability (% of control) was 12.8%.

For the molecule `NC[C@H]1O[C@H](O[C@@H]2[C@@H](O)[C@@H](O[C@H]3O[C@H](CO)[C@@H](O)[C@H](N)[C@@H]3O)[C@H](N)C[C@@H]2N)[C@H](O)[C@@H](O)[C@H]1O`, the viability (% of control) came to 98.4%.

On to `C=CC[N+]1([C@H]2C[C@H]3[C@@H]4CC[C@H]5C[C@H](O)[C@@H](N6CCOCC6)C[C@]5(C)[C@@H]4CC[C@]3(C)[C@H]2OC(C)=O)CCCC1`, for which the viability (% of control) was found to be 116%.

Take `c1ccc(CNc2nc(N3CCOc4ccccc43)nc3c2CCCC3)cc1`: the viability (% of control) was found to be 95.6%.

With `Clc1ccc(C2(c3ccc(-c4cn[nH]c4)cc3)CCNCC2)cc1`, the viability (% of control) amounted to 10.8%.

With `CC=C1C2C=C(C)CC1(N)c1ccc(=O)[nH]c1C2` (centres undefined), the viability (% of control) amounted to 128%.

Consider `O=C(Nc1ccccc1)Nc1ccc(-c2ccc(C(=O)[C@H]3CCC[C@H]3C(=O)O)cc2)cc1`, for which the viability (% of control) was determined as 107%.

Take `CC=C(C(=CC)c1ccc(O)cc1)c1ccc(O)cc1`: the viability (% of control) stood at 26.7%.

On to `COc1ccc(-c2nc3ccc(C4=NNC(=O)CC4C)cc3[nH]2)cc1` (centres undefined), for which the viability (% of control) was 107%.

In the case of `COc1ccc(-c2cc(=O)c3c(O)cc(O[C@@H]4O[C@H](CO[C@@H]5O[C@@H](C)[C@H](O)[C@@H](O)[C@@H]5O)[C@@H](O)[C@H](O)[C@@H]4O)cc3o2)cc1O`, the viability (% of control) worked out at 111%.
